# High-throughput results: PubChem BioAssay, several laboratories
# Mcl1-Noxa inh: disrupts binding of human Mcl-1 to Noxa peptide | TR-FRET Mcl-1/Noxa peptide binding, 2 h | inhibition, % at 21.7 µM | Q07820 | actives 1.5% (n = 220,000);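 active means compounds that cut the protein-peptide binding signal by more than 50% relative to plate controls in a single-dose test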;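 further: His-tagged Mcl-1 with rhodamine Noxa BH3 peptide and terbium anti-His antibody; 0% = Mcl-1 plus Noxa peptide wells and 100% = peptide-only wells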
# Target sequence (Q07820 whole entry, looked up): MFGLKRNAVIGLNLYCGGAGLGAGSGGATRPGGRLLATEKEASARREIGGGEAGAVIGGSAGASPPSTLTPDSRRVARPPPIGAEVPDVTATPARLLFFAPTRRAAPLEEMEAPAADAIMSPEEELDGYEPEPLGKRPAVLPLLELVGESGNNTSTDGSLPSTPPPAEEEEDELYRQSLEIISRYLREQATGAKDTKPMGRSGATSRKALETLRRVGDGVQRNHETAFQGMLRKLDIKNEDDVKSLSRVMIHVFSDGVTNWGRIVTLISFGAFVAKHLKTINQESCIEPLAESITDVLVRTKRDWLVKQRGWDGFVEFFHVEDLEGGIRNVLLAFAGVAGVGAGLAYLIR
# Bim-Mcl-1: inhibitors of Bim-Mcl-1 interaction, human; Bead-based flow cytometry, Bim peptide-Mcl-1 binding; Q07820; inhibition, % at 10 µM; actives 0.1% (n = 190,000); AID 1009; in the data active means inhibition above about 40%;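 further: 0% = no compound tracer wells and 100% = peptide blocker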
# eIF4E-4G inh: inhibitors of eIF4E and eIF4G interaction in translation initiation; actives 0.37% (n = 220,000); inhibition, % at 21.7 µM; TR-FRET eIF4E-eIF4GI(517-606) binding, 2 h;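 further: 0% = full FRET control wells and 100% = background wells lacking eIF4GI fragment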
# Mcl1 Bid PPI: Mcl-1/Bid interaction inhibition; Q07820; TR-FRET Mcl-1/Bid-Dy647 peptide binding, 1536-well; inhibition, % at 21.7 µM; actives 0.97% (n = 220,000); AID 1021;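 active means compounds that cut the binding signal by more than half at the single screening dose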;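 further: His-tagged Mcl-1 with europium anti-His antibody binding Bid BH3 peptide; 0% = Mcl-1 plus peptide wells and 100% = peptide-only wells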
# p47phox inh: inhibitors of human p47phox binding. P14598. p47phox/p22phox peptide binding, fluorescence polarization, 2 h. inhibition, % at 24.7 µM. actives 0.53% (n = 220,000);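 further: 0% = p47phox with labelled peptide and 100% = labelled peptide alone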
# 14-3-3 Bad inh: disrupts binding of bovine 14-3-3 zeta to phospho-Bad peptide. P63103. TR-FRET 14-3-3zeta/Dy647-pBad peptide displacement, 1 h. inhibition, % at 21.7 µM. actives 0.71% (n = 220,000). AID 781;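 active means inhibition above about 70%, limit read from the data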;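 further: 0% = full 14-3-3 plus peptide FRET controls and 100% = background without 14-3-3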
# Starred values were filed as active, the others as inactive; / = no result shown; + = active, no number; [ ] = dose if it differs, or a comment. The list is not random: actives were taken first. Their share in the collection is about 3.3%.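 How the source made its calls, unless noted: active means inhibition above about 30% (limit read from the data); inactive means the rest.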
SMILES,Mcl1-Noxa inh,Bim-Mcl-1,eIF4E-4G inh,Mcl1 Bid PPI,p47phox inh,14-3-3 Bad inh
Cn1ccnc1SCC(=O)Nc1sccc1C#N,37,0,6,-39,-6,0
O=[N+]([O-])c1sccc1CS(=O)(=O)c1ccccc1,0,/,-3,18,1,10
CCC(C(=O)Nc1cc(Cl)ccc1OC)c1ccccc1 (centres undefined),-1,-1,10,4,12,3
O=C(O)c1ccccc1Nc1ccnc(Cl)n1,12,/,74*,-40,-5,-4
COc1ccc(-c2nnc(SCC(=O)c3cc(C)n(Cc4cccs4)c3C)o2)cc1,-96,0,-22,37,5,75*
Cc1csc(Sc2ccc(S(=O)(=O)N3CCCC3)cn2)n1,5,1,1,-5,1,-14
O=C(CSc1ccccn1)Nc1ccc2c(c1)C(=O)c1ccccc1C2=O,72*,0,15,77*,8,45
CCOC(=O)C1CCCN(c2c(Nc3ccc(C)c(C)c3)c(=O)c2=O)C1 (centres undefined),-7,-4,2,-7,-11,12
CCc1nnc(NC(=O)Cn2nc(-c3ccccc3OC)ccc2=O)s1,6,-1,36*,0,-2,8
Cc1ccc(-n2nc3ccc(NC(=O)C(C)C)cc3n2)cc1,-2,1,2,-31,-1,20
CCc1nnc(NC(=O)CSc2ccc(-c3ccco3)nn2)s1,59*,-2,20,-36,3,5
Cc1nn(CC(=O)c2ccccc2)c(=O)c2nn(-c3ccccc3F)c(C)c12,11,-3,5,-5,3,-5
COc1ccc(N(C(=O)CS(=O)CC(=O)Nc2ccc(F)cc2)C(C(=O)NC2CCCCC2)c2cccs2)cc1 (centres undefined),-81,-2,0,61*,16,39
CC(=O)ONC(=Nc1ccccc1)c1nonc1N,2,/,-2,-15,-5,-4
CN(C)c1ccc(CC(=O)c2nc3ccccc3s2)cc1,76*,0,7,-45,-6,25
CCn1c(SCc2nc3sc(C(=O)O)c(C)c3c(=O)[nH]2)nc2ccccc21,77*,2,30,11,-41,54
O=C(CN1CCCCCC1)NCCc1ccc(F)cc1,7,-4,3,44,-8,75*
Cc1cc(C)c(S(=O)(=O)N(C)CC(=O)N2CCCCC2)c(C)c1,-15,-1,2,-18,-9,6
Cc1cc(=O)oc2c(CN3CCCCC3)c(O)c(Cl)cc12,0,0,-17,8,-4,73*[fluorescence artefact?]
CCOc1ccccc1NC(=S)NCc1cccn1C,28,-5,5,17,/,-2
Cc1ccc(Nc2nc(CSc3n[nH]c(N)n3)cs2)cc1,-1,/,2,-36,-17,1
O=C1C(C2=NC(c3ccccn3)C3C(=O)N(c4ccccc4)C(=O)C23)=C(O)c2ccccc21 (centres undefined),-60,/,1,-94,-14,-12
CC(C)(O)C#Cc1ccc(CN2CCN(C3CCCCC3)C(CCO)C2)s1 (centres undefined),-10,-3,1,-20,-2,-8
O=C(COC(=O)/C=C/c1ccc(OC(F)F)cc1)NCCN1C(=O)CSC1=O,37,-7,1,-50,46*,5
CC(NC(=S)NCCN1CCOCC1)C12CC3CC(CC(C3)C1)C2 (centres undefined),14,-5,-3,-33,-3,-6
O=C(COC(=O)c1ccncc1)c1ccc(Cl)c(Cl)c1,7,-3,-1,-10,-9,-2
Cc1cc(C)cc(N(C(=O)c2csnn2)C(C(=O)NC(C)(C)C)c2cccnc2)c1 (centres undefined),7,0,0,-15,1,-9
